Several values for one entry are separate records, joined by “and”; a condition that tells them apart may be missing. Equal values may be shown once. This is part of a sample that, as a whole, favours compounds with a hit. Of some 83,000 tested, about 20% had one in any assay.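 96-well plates, one dose, 48 hours. Percent growth reported; active if below 10.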 Activity calls are given as the source filed them.

What all share (assay): NCI-60 one-dose screen, 48 h (100 = growth as untreated, 0 = no growth, -100 = all killed)
What all share (conditions): 10 µM unless noted

In assay [1] the test system is SK-MEL-2 melanoma.
Assay [2] has as its system EKVX NSCLC.
Assay [3] has as its system SN12C renal.
Assay [4] deals with UO-31 renal.
The subject of assay [5] is TK-10 renal.
The subject of assay [6] is ACHN renal.
In assay [7] the test system is CAKI-1 renal.
Assay [8] has as its system A498 renal.
The test system of assay [9] is CCRF-CEM leukemia.
In assay [10] the test system is SR leukemia.
The test system of assay [11] is RPMI-8226 leukemia.
For assay [12], the system named is OVCAR-8 ovarian.
Assay [13] concerns OVCAR-4 ovarian.
Assay [14] deals with SK-OV-3 ovarian.
For assay [15], the system named is IGROV1 ovarian.
Assay [16] concerns OVCAR-3 ovarian.
Assay [17] has as its system HS 578T breast.
Assay [18] concerns NCI/ADR-RES ovarian.
Assay [19] concerns MOLT-4 leukemia.
Assay [20] concerns OVCAR-5 ovarian.

Regarding `COC(=O)c1nc(=S)[nH]c(C(=O)OC)c1C(=O)c1ccc2ccccc2c1`, the growth in [1] is 104% (inactive); in assay [2], 103% (inactive); in assay [3], 97.2% (inactive); in [4], 81% (inactive); in assay [5], 109% (inactive); in [6], 101% (inactive). Also, the growth in [7] is 86.2% (inactive); in assay [8] it was 119% (inactive); in assay [9] it was 102% (inactive); in assay [10] it was 93.5% (inactive); in [11], 103% (inactive); in assay [12] it was 107% (inactive). Moreover, the growth is 96.9% (inactive) in assay [13]; 101% (inactive) in [14]; 98.5% (inactive) in assay [15]; 109% (inactive) in [16]; 103% (inactive) in assay [17]; 106% (inactive) in assay [18].
For the compound `Cc1cc(N)c2ccccc2[n+]1CCCCCCCCCC[n+]1c(C)cc(N)c2ccccc21`, the growth in assay [1] is -23.7% (active) and -19.9% (active); in [2], 13.4% (inactive) and 1.53% (active); in assay [3] it was 5.16% (active) and 5.31% (active); in assay [4], 19.2% (inactive) and 65.3% (inactive); in assay [5], 21.1% (inactive) and 35.1% (inactive); in assay [6] it was 42.8% (inactive). The growth was 30.9% (inactive) and 69.6% (inactive) in assay [7]; -7.94% (active) in assay [8]; 6.34% (active) and 22% (inactive) in assay [9]; -43.9% (active) and 1.26% (active) in assay [19]; -53% (active) and 3.2% (active) in assay [10]; 9.49% (active) and -11.6% (active) in [11]. Further, the growth in [12] was 26.8% (inactive); in assay [20] it was -58.1% (active); in assay [13], 21.2% (inactive) and 19.8% (inactive); in assay [14] it was 9.8% (active) and -29.2% (active); in assay [15], 4.94% (active) and -18.4% (active); in assay [16], -16.7% (active) and 15% (inactive). The growth in [18] is 66.2% (inactive) and 64.1% (inactive).
Take `CCC(c1cccc(O)c1)C(CC)c1cccc(O)c1` (stereo not given): the growth in assay [1] was 71.8% (inactive); in [2] it was 64.1% (inactive); in assay [3], 68.5% (inactive); in [4] it was 64.1% (inactive); in assay [5], 80% (inactive); in assay [6], 75.1% (inactive). For the same compound, the growth is 66.4% (inactive) in assay [7]; 70.8% (inactive) in assay [8]; 49.8% (inactive) in assay [9]; 33.7% (inactive) in [19]; 16.5% (inactive) in assay [10]; 85.6% (inactive) in assay [12]. The growth is 96.3% (inactive) in [20]; 67.6% (inactive) in assay [13]; 76.5% (inactive) in assay [14]; 72.4% (inactive) in assay [15]; 77.3% (inactive) in assay [16]; 54.2% (inactive) in [17]. In [18], the growth was 72.1% (inactive).
Take `CC(=O)C(=Cc1ccc(C=C(C(C)=O)C(C)=O)cc1)C(C)=O`: the growth in assay [1] is 70.8% (inactive); in assay [2], 94.2% (inactive); in [3] it was 17.4% (inactive); in [4], -12.2% (active); in assay [5], 5.12% (active); in [6], -33.5% (active). In addition, the growth in [7] is -50.7% (active); in assay [8], 94.1% (inactive); in [9], -5.86% (active); in assay [19] it was 6.74% (active); in assay [10], 6.26% (active); in [12], 2.83% (active). The growth in [20] was 27.1% (inactive); in [13], 30.4% (inactive); in [14], 93.9% (inactive); in assay [15], 48.6% (inactive); in assay [16], -16.2% (active); in [17], 64.7% (inactive). For the same compound, in [18], the growth is 7.49% (active).
Regarding `Oc1c(Br)cc(Cl)cc1C(c1cc(Cl)cc(Br)c1O)C(Cl)(Cl)Cl`, the growth is -30.2% (active) in assay [1]; 15.7% (inactive) in assay [2]; 10.8% (inactive) in assay [3]; 12.6% (inactive) in assay [4]; 24.5% (inactive) in assay [5]; 10.5% (inactive) in [6]. In addition, the growth is 1.81% (active) in assay [7]; -12.4% (active) in assay [8]; 14.6% (inactive) in assay [19]; 28.5% (inactive) in assay [10]; 14.3% (inactive) in assay [12]; 42% (inactive) in [20]. The growth in assay [14] is 32.5% (inactive); in [15], 24.8% (inactive); in assay [16], 12.7% (inactive); in [17], 21.2% (inactive); in assay [18], 7.13% (active).
On to `CC1(C)CC([P+](c2ccccc2)(c2ccccc2)c2ccccc2)=NN1`, for which the growth is -19.2% (active) in assay [1]; 67.4% (inactive) in [2]; 30.4% (inactive) in assay [3]; 67.8% (inactive) in [4]; 56.4% (inactive) in [5]; 88.1% (inactive) in assay [6]. Further, the growth is 90.1% (inactive) in assay [7]; 92% (inactive) in [8]; 41.3% (inactive) in assay [9]; 21% (inactive) in assay [19]; 16.2% (inactive) in assay [11]; 32.3% (inactive) in assay [12]. Besides, the growth in [13] is 17.9% (inactive); in assay [14], 33.2% (inactive); in assay [15], -22.8% (active); in assay [16] it was 23.7% (inactive); in [17], 72.1% (inactive); in assay [18], 105% (inactive).
On to `O=C1c2ccccc2C(=O)c2sc(Nc3cccc(Cl)c3)nc21`, for which the growth in [1] is -16% (active); in assay [2] it was 7.78% (active); in [3], -71.3% (active); in assay [4] it was -5.49% (active); in assay [5], 147% (inactive); in assay [6], -52.8% (active). Further, the growth in [7] was 70.4% (inactive); in [8], 79.3% (inactive); in assay [9] it was 8.52% (active); in assay [19], -19.6% (active); in [10], 2.67% (active); in assay [11], 2.31% (active). For the same compound, the growth was 1.49% (active) in assay [12]; -67.4% (active) in assay [20]; -9.21% (active) in assay [13]; 86.9% (inactive) in assay [14]; 0.883% (active) in assay [15]; -34.3% (active) in [16]. The growth in assay [18] was -16.9% (active).
Turning to `CC(C)(C)CC(C)(C)c1ccc(OCCSC(=N)N)cc1`, the growth in [1] was 96.4% (inactive); in assay [2], 51.8% (inactive); in assay [3], 53.7% (inactive); in assay [4] it was 37.2% (inactive); in [5], 72.3% (inactive); in assay [6], 69.1% (inactive). The growth in [7] is 71.3% (inactive); in assay [8], 60.2% (inactive); in assay [10], -37.7% (active); in [11], 2.8% (active); in assay [12], 56.2% (inactive); in assay [20], 79.3% (inactive). In addition, the growth in assay [13] is 41.2% (inactive); in [14], 89.6% (inactive); in assay [15], 77.1% (inactive); in [16] it was 46.7% (inactive); in assay [18], 71.7% (inactive).
For the compound `Cc1ccnc2c1ccc1c(C)ccnc12`, the growth in assay [1] was 27.3% (inactive); in [2], 22.2% (inactive); in assay [3] it was 15.6% (inactive); in assay [4], -4.12% (active); in assay [5] it was 25.7% (inactive); in assay [6], 11.3% (inactive). Further, the growth is 16% (inactive) in assay [7]; 19.5% (inactive) in [8]; 13.6% (inactive) in assay [9]; 3.4% (active) in assay [19]; 4.34% (active) in [10]; 12.1% (inactive) in assay [12]. Further, the growth was 48.8% (inactive) in [20]; 24.1% (inactive) in assay [13]; 3.59% (active) in assay [14]; 23.8% (inactive) in [15]; 24.9% (inactive) in [16]; 52.6% (inactive) in assay [17]. Besides, in [18], the growth was 1.41% (active).

The values are drawn from PubChem BioAssay (NCI).
